Beta cell apopt – blocks beta cell apoptosis; protection from apoptosis, % (test concentration not listed); AID 435005; 300,000 compounds, 0.8% hits; INS-1E cytokine-induced death, ATP luminescence, 48 h; percent of positive-control rescue, neutral wells zero;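 active = Every replicate reaches about 75%, or at least half do and their mean reaches it too, limit read from the data; inconclusive = At least half of replicates reach the limit but their mean does not; inactive = Under half of replicates reach the limit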;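 also: 0% = cytokine-treated negative control wells and 100% = positive control rescue; higher means more ATP so stronger rescue from cytokine killing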
Calb FLC – C. albicans growth modulation with fluconazole. C. albicans CaCi-2 (fluconazole-resistant clinical isolate) + fluconazole, Alamar Blue growth, 48 h. growth inhibition, % (test concentration not listed). 300,000 compounds, 0.57% hits. AID 1979;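 active = growth inhibition above about 58% in most replicates, limit read from the data, passing the limit was not always enough; inconclusive = exactly half the replicates above a set limit; inactive = most replicates below a set limit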;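 also: all wells also contain fluconazole at 8 µg/ml as a sub-toxic cotreatment; 0% = median of DMSO wells and 100% = median of geldanamycin control wells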
Shn3 3UTR inh – inhibitors of Schnurri-3 3'UTR reporter in osteoblasts; Clone20 osteoblast Shn3 3'UTR firefly luciferase, 24 h; AID 588674; 360,000 compounds, 0.52% hits; inhibition, % at 12.5 µM;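 active = mean inhibition of at least 75% with every replicate also reaching 75%; inconclusive = mean inhibition at least 75% but some replicate below; inactive = mean inhibition below 75%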;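 also: 0% = median of neutral control wells and 100% = pilot-screen positive control compound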
Jurkat NFkB inh – lowers PMA/ionomycin-induced NF-kB signal in Jurkat cells. PMA/ionomycin-induced NF-kB luciferase reporter, luminescence. inhibition, % at 4 µM. 330,000 compounds, 0.53% hits; in the data active = inhibition above about 50%
697 NFkB inh – lowers PMA/ionomycin-induced NF-kB signal in 697 B cells. 330,000 compounds, 0.33% hits. AID 435022. 697 B-cell NF-kB luciferase reporter, 16 h. inhibition, % at 4 µM; in the data active = inhibition above about 35%
Jurkat NFkB conf – lowers PMA/ionomycin-induced NF-kB signal in Jurkat cells | shares compounds with Jurkat NFkB inh | 2,700 compounds, 27% hits | inhibition, % at 4 µM | Jurkat NF-kB luciferase, 16 h | AID 435020;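 active = inhibition reaching about 45% at 4 µM in either replicate, limit read from the data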;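 also: plate controls were PMA/ionomycin stimulated DMSO wells for no effect and unstimulated DMSO wells for full effect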
* marks the source's active call; other numbers are inactive results; ? = inconclusive; . = no result shown. A selection: hits, their analogues and other compounds. The true share with any hit is near 2%.

SMILES	Beta cell apopt	Calb FLC	Shn3 3UTR inh	Jurkat NFkB inh	697 NFkB inh	Jurkat NFkB conf
O=C(Cn1nc(C(=O)O)c2ccccc2c1=O)Nc1ccc(Cl)c(S(=O)(=O)N2CCOCC2)c1	2	.	9	4	-4	.
CCCCOc1ccc2ccccc2c1C=O	-2	-2	-31	-31	-60	.
CC(C)(C)c1nnc(N/N=C/c2ccccc2O)n(N)c1=O	.	-31	90*	56*	-40	73*
CCCCC(=O)NC(c1ccc(N(C)C)cc1)c1ccc2cccnc2c1O (stereo unspecified)	94*	94*	93*	54*	-23	77*
O=S1(=O)C=C(Sc2nnc(-c3ccccc3)o2)c2ccccc21	105*	36	98*	90*	-44	65*
Cc1ccc(N/N=C(\C#N)C(=O)c2ccsc2)cc1	14	2	-3	0	-32	.
CCC(=O)c1cn(CC(=O)Nc2cccc(C)c2)c2ccccc12	-14	5	-1	9	-10	.
O=C(Cc1ccc(N2CCNC2=O)cc1)N1CCCC(Nc2cccc(F)c2)C1 (stereo unspecified)	22	-5	27	59*	-53	14
O=C(CC(Nc1ccc(F)cc1)C(=O)O)c1ccccc1 (stereo unspecified)	-2	4	-88	-171	-233	-10
COc1ccc(Nc2ncnc3scc(-c4ccc(OC)cc4)c23)cc1	-2	2	16	52*	-46	22
CCn1c(SCC(=O)N(C)CC(=O)Nc2ccc(F)c(F)c2F)nnc1-c1ccco1	.	6	6	-6	6	.
CCCCC(=O)NC(c1ccccc1Cl)c1c(O)ccc2ccccc12 (stereo unspecified)	1	18	5	5	2	.
O=C(CCC(=O)Nc1ccc(Br)cc1)N/N=C/c1ccc(F)cc1	-11	2	-3	1	18	.
CC1C/C(=N/Nc2nc3ccccc3[nH]2)CC(C)(C)C1 (stereo unspecified)	25	-27	5	13	-25	.
Cc1ccc(C(C#N)c2ccc3c(C(F)(F)F)cc(C(F)(F)F)nc3n2)cc1 (stereo unspecified)	39	4	62	3	-22	.
CCOC(=O)c1c(C)[nH]c(C)c1C(=O)COC(=O)/C=C/c1ccc(OC)cc1	.	.	20	51*	-40	17
CN(CCC#N)S(=O)(=O)c1cc2c3c(c1)CCN3C(=O)CC2	-3	-1	1	-12	-11	.
O=C(Nc1ccc(S(=O)(=O)N2CCCCC2)cc1)c1ccc(CN2CCOCC2)cc1	18	11	44	62*	12	61*
O=C1C=C(NCc2ccccc2)c2ccccc2C1=O	.	99*	37	.	.	.
C[C@H](CO)N1C[C@H](C)[C@@H](CN(C)S(=O)(=O)c2cccs2)Oc2ccc(NS(=O)(=O)c3ccccc3)cc2C1=O	6	.	-21	-1	13	.
COC(=O)Nc1ccc(SCC(=O)c2cccc([N+](=O)[O-])c2)cc1	-5	-4	-8	2	6	.
COc1cc(SC)ccc1C(=O)Nc1cccc(C)n1	-1	-2	46	-153	-153	-69
CCCCc1ccc(NC(=O)c2cnccn2)cc1	7	0	-10	-156	-206	-105
Cc1cccc(N2C(=O)/C(=C/c3cccnc3)SC2=S)c1	-6	-19	19	-9	-30	.
C/C(=N\N1CCN(Cc2ccccc2Cl)CC1)c1ccc([N+](=O)[O-])cc1	6	1	.	51*	-3	-7
SMILES	Beta cell apopt	Calb FLC	Shn3 3UTR inh	Jurkat NFkB inh	697 NFkB inh	Jurkat NFkB conf
CCN1CCN(c2ccc(S(=O)(=O)N3CCCCC3)cc2NC(=O)/C=C/c2ccc(F)cc2)CC1	2	0	18	2	-3	.
CCCN(CC(=O)Nc1ccccc1C)C(=O)COc1c(Cl)cccc1Cl	-3	-9	2	15	3	.
C[C@@H]1CN([C@@H](C)CO)C(=O)c2cc(Br)cnc2O[C@H]1CN(C)C(=O)Cc1cccnc1	.	.	1	.	.	.
CC(C)Oc1ccc(OCCn2c(S(=O)(=O)O)nc3c(N)ncnc32)cc1	-6	-6	1	-6	0	.
O=c1cccccc1NCc1ccccc1	-8	14	-39	9	-32	.
O=C(NN=Cc1c(O)ccc2ccccc12)c1ccc2c(c1)OCO2	-6	.	89*	67*	-16	82*
COc1ccc(N(CC(=O)Nc2cc(Cl)ccc2OC)S(=O)(=O)c2c(C)noc2C)cc1	11	-20	33	69*	-23	32
Cc1cc(C)cc(N/C(N)=N/c2nc(C)cc(C)n2)c1	0	-23	3	51*	-14	10
CN1C(=O)C(=O)/C(=C(/O)c2ccccc2)C1c1ccc([N+](=O)[O-])cc1 (stereo unspecified)	.	10	-10	-21	-12	.
CC(=O)Nc1ccc(S(=O)(=O)NCCC(=O)N2CCN(C(c3ccccc3)c3ccccc3)CC2)cc1	1	-4	18	9	-1	.
COc1cccc(C(=O)Nc2cccc(-c3ccc(N4CCOCC4)nn3)c2)c1OC	7	14	-76	-84	-93	.
CC(C)C(=O)NNC(=O)CN1CCN(c2nc(-c3ccccc3)cs2)CC1	-2	-20	-19	-5	-27	.
COc1cccc(C(=O)/C=C/Nc2cccc(O)c2)c1	-3	-11	-15	-199	-62	-182
COc1ccc2nc(C)cc(N3CCN(S(=O)(=O)c4ccccc4F)CC3)c2c1	-1	.	9	2	-24	.
COc1ccc(C(C)=O)cc1Cn1c(C)c(C(=O)NCCC#N)sc1=O	.	.	-6	.	.	.
CC1(C(=O)NC2CCc3ccccc32)CCN1CCc1ccccc1 (stereo unspecified)	.	.	22	.	.	.
COc1ccccc1CNC(=O)Cn1cc([N+](=O)[O-])ccc1=O	-8	1	5	2	8	.
O=C(OCc1ccc([N+](=O)[O-])cc1)c1cc([N+](=O)[O-])ccc1N1CCOCC1	4	22	38	19	-18	.
COC(=O)C1OCOC2C(C(=O)OC)OCOC12 (stereo unspecified)	.	.	-15	.	.	.
O=C(NCc1ccccc1Cl)c1ccc(S(=O)(=O)Nc2cccc(C(F)(F)F)c2)cc1	.	13	-46	-3	2	.
CC1(C(=O)NS(=O)(=O)Cc2ccccc2C(F)(F)F)CCN1C(=O)c1ccco1 (stereo unspecified)	.	.	-4	.	.	.
O=C(c1cc(COc2ccc3ncccc3c2)on1)N1CCC(O)CC1	.	-2	48	12	-18	.
Cc1ccc(O)c(NC(=O)c2cc(-c3ccccc3Cl)on2)c1	-1	1	-105	51*	-39	36
COC(=O)CSc1nc(-c2cccs2)ccc1C#N	-1	-4	-57	-153	-85	-97
CC(=O)Nc1ccc(NC(=O)Nc2cccc3ccccc23)cc1	-4	6	9	-12	-4	.
Cc1cccc(NC(=O)CCC2CCN(C(=O)c3ccc(C)s3)CC2)c1	3	5	14	2	10	.
C/C=C/COC(=O)c1[nH]c2c(c1C)C(=O)CC(c1ccc(N(C)C)cc1)C2 (stereo unspecified)	13	-25	26	9	12	.
Oc1ccc(Cl)cc1-c1cc(-c2cccc(Br)c2)n[nH]1	18	-7	0	9	-17	.
O=C(Nc1ccc(-c2nc3ccccc3o2)cc1)C1CCCO1 (stereo unspecified)	1	9	-16	-180	-124	-103
Cc1nc(SCC(=O)Nc2nc3ccccc3s2)c(C#N)c(C)c1C	14	5	?	90*	33	89*

Screening data as filed in PubChem BioAssay.
